Among all 310,000 compounds or so, about 14,000 (4.5%) showed an effect of 50% or more. Effects have a minus sign here. Shown is part of a subset that was picked to be rich in strong results.
molecular target: human ether-à-go-go-related gene (hERG) potassium channel (human, UniProt Q12809); assay: primary screen, population patch clamp on CHO cells stably expressing hERG; higher = less effect of the substance
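Further: peak tail current of the secondary pulse compared with the same well before compound.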

Chain of human ether-à-go-go-related gene (hERG) potassium channel (Q12809 whole entry, looked up): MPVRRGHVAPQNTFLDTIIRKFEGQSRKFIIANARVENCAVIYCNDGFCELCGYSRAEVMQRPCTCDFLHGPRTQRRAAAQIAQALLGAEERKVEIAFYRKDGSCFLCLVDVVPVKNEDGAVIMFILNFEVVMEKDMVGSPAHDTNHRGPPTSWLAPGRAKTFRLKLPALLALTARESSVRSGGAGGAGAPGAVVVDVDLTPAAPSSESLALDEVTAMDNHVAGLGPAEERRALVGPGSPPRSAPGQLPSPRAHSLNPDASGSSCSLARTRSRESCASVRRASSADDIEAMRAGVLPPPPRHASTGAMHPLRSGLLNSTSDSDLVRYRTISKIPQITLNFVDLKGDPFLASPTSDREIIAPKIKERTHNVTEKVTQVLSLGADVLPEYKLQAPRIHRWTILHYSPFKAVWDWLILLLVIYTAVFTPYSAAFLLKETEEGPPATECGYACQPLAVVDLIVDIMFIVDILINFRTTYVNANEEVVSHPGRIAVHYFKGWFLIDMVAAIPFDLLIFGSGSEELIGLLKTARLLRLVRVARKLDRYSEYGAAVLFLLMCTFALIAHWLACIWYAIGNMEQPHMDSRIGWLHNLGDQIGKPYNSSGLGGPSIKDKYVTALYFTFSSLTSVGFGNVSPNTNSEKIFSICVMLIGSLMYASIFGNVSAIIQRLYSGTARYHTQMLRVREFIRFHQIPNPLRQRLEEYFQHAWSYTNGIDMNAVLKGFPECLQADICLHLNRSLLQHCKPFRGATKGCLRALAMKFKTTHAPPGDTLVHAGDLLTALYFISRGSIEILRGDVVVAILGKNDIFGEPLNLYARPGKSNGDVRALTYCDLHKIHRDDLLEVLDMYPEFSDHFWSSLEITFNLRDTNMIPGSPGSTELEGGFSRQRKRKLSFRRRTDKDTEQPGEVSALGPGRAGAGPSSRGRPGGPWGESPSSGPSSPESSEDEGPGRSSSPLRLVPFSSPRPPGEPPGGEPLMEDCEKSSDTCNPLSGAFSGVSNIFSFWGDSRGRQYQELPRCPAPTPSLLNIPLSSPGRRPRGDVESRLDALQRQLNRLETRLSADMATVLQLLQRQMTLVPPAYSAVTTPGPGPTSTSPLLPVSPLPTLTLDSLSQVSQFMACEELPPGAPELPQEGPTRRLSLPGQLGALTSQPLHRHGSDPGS

SMILES | hERG current change (%, negative = inhibition) at 10uM
CN1CCN(c2nc3ccccn3c(=O)c2/C=C(\C#N)S(=O)(=O)c2ccccc2)CC1 | -24.9%
COc1cccc(NC(=O)C(NCC(C)(C)CN(C)C)c2ccccc2)c1.O=C(O)C(=O)O (stereo not drawn) | -48.4%
COc1ccc(CN2CCC(n3nccc3NC(=O)CCCc3ccccc3)CC2)cc1C | -93.3%
CCC(C)[C@H](NC(=O)[C@@H]1Cc2ccccc2CN1)C(=O)NCc1ccc(OC)cc1 (stereo partly drawn) | -32.7%
O=C(NCCCN1CCCC1)Nc1ccc(F)cc1 | 4.71%
COc1ccccc1C/C(N)=N/OC(=O)COc1ccc(C)cc1C | 17.4%
Cc1ccc2[nH]c(=O)c(CN(CCCN3CCOCC3)C(=O)Nc3ccc(Cl)cc3)cc2c1 | -71.7%
CCCCOC(=O)Cn1c(=N)n(CCN2CCOCC2)c2ccccc21.Cl | -36.3%
COc1ccc(C(c2oc(CO)cc(=O)c2O)c2oc(CO)cc(=O)c2O)cc1OC | 14.3%
COc1ccccc1C(=O)Nc1ccnn1C1CCN(Cc2cnn(C)c2)CC1 | -55.6%
O=C(NCC(c1ccco1)N1CCOCC1)c1cccc([N+](=O)[O-])c1 (stereo not drawn) | 12.7%
O=C(Nc1c(C(=O)N2CCOCC2)cnn1-c1ccccc1)c1ccc(F)cc1 | 13.8%
Clc1cncc(Cl)c1N/N=C/c1ccccc1 | -1.37%
Cc1ccc(S(=O)(=O)N(Cc2cccc(F)c2)C(=O)N2CCN(C)CC2)cc1 | 33.1%
CN(CC(=O)Nc1ccccc1Cl)C(=O)C1CCN(C(=O)c2ccc(Cl)cc2)CC1 | -35.1%
NC(=O)c1ccc[n+](CC(=O)c2ccc(NC(=O)c3ccccc3)cc2)c1.[Br-] | 27.1%
CCCCn1c(NCc2cccs2)nc2ccccc21 | -55.9%
CC1CN(C(c2cccs2)c2sc3ncnn3c2O)CC(C)O1 (stereo not drawn) | 19.5%
O=[N+]([O-])c1ccc(N2CCN(Cc3ccc(Br)o3)CC2)cc1 | -65.1%
O=C(COC(=O)c1ccc(F)cc1F)Nc1ncccn1 | -3.24%
O=C(NCCCN1CCCC1=O)c1ccc(Cl)c(S(=O)(=O)N2CCCCC2)c1 | -24.1%
CCN1C(=O)c2ccccc2Sc2ccc(C(=O)NCCCN(CC(C)C)CC(C)C)cc21 | -64.3%

SMILES | hERG current change (%, negative = inhibition) at 10uM
CN1CCN(C(=O)C2=C[C@H](C3CC3)C[C@H](OCc3ccc(CO)cc3)O2)CC1 | -1.42%
NC(=O)c1ccc(-n2nnnc2SCC(=O)Nc2ccccc2F)cc1 | 18.9%
CCOc1ccc(NC(=O)C(CC(=O)O)Cc2ccccc2)cc1 (stereo not drawn) | 5.94%
Cc1ccc(CN2C(=O)S/C(=C\c3ccccc3OCC(=O)O)C2=O)cc1 | 1.61%
COc1ccc(CSC(=N)N)cc1[N+](=O)[O-].Cl | -3.72%
Cc1ccc2c(c1)nnn2C1CCN(C(=O)c2ccccc2F)CC1 | -18.1%
COc1cc(CN2CCN(C(=O)c3ccc(-c4ccccc4)cc3)CC2)cc(OC)c1OC.O=C(O)C(=O)O | -54.7%
CCOC(=O)CNC(=O)CSc1nnc(-c2cccc(OC)c2)n1CC | 7.24%
COCCN(Cc1ccccc1)C(=O)c1cccc(S(=O)(=O)N2CCN(c3ccccc3)CC2)c1 | -52.8%
Cc1nn(Cc2c(Cl)cccc2Cl)c(C)c1NC(=O)/C=C/c1cnn(C)c1C | 8.85%
CCN1C(=NCCc2cccs2)N[C@@H](c2cccs2)C(C(=O)OC)=C1C | -64.2%
Cc1ccc(C(=O)Nc2ccc(S(=O)(=O)N3CCN(C)CC3)cc2)o1 | 5.28%
Cc1ccc(C(=O)N(Cc2cccs2)C2CCS(=O)(=O)C2)cc1 (stereo not drawn) | 0.98%
C=CCOC(Cn1ccnc1)c1ccc(Cl)cc1Cl (stereo not drawn) | -29.6%
CCC(=O)Nc1cc(Cl)ccc1N1CCN(C(=O)CC)CC1 | -24.9%
CN1C(=O)c2cccc(NCCCCCCN3C(=O)c4ccccc4C3=O)c2C1=O | 5.41%
O=C(CCCC(=O)N1CCN(c2cccc(Cl)c2)CC1)c1ccccc1 | -44.2%
Cc1nc2sccn2c(=O)c1S(=O)(=O)NCCc1ccccc1 | -21.5%
Cc1cc(C)c(S(=O)(=O)c2ccccc2)c(N(C)C)n1 | 4.06%
CCN(CC)CCOC(=O)c1ccc(NC(=O)c2ccc(Cl)c(S(=O)(=O)N3CCCCCC3)c2)cc1.Cl | 13.7%
Cc1ccc(NC(=O)CN2CCOCC2)cc1 | 14.1%
CSc1ccccc1OCc1cc(C(=O)NCC(C)(C)N2CCOCC2)no1 | -93%

SMILES | hERG current change (%, negative = inhibition) at 10uM
CNCCc1ccc(O)c(O)c1.Cl | 12.7%
CCOc1cccc(C2/C(=C(/O)c3ccc4c(c3)CC(C)O4)C(=O)C(=O)N2CCN2CCOCC2)c1 (stereo not drawn) | 14.7%
O=C(CN1CCOCC1)Nc1ccccc1F | 0.862%
CCOc1ccc2nc(N(CCN(CC)CC)C(=O)c3ccc([N+](=O)[O-])cc3)sc2c1.Cl | -65.7%
COc1ccc(N2CCN(CC(=O)c3c(C)n(C)c4ccc(OC)cc34)CC2)cc1 | -4.1%
O=C(COC(=O)C1CCCN1C(=O)c1cccs1)Nc1ccc2c(c1)OCO2 (stereo not drawn) | -11.9%
COC(=O)Cn1c2ccc(C)cc2c2nc(C)sc21 | -7.39%
Cc1ccccc1CS(=O)(=O)Cc1ccc(C(=O)NCCCN2CC(C)CC(C)C2)o1 (stereo not drawn) | -36.1%
Cn1ncc(Cl)c1C(=O)Nc1cc(C(F)(F)F)ccc1F | 29.5%
NC(=O)CC(NC(=O)Cc1ccc(Br)cc1)c1ccc(NCc2ccc(F)c(F)c2)c([N+](=O)[O-])c1 (stereo not drawn) | -1.71%
Cc1cc(C)c(C#N)c(Nc2cccc(Br)c2)n1 | 12.5%
COc1ccc(/C=C/C(=O)N(C)c2ccccc2C(=O)O)cc1 | -4.18%
CCOc1ccc(Nc2nc(N)c3ccccc3n2)cc1.Cl | -41.8%
CN(CCCNC(=O)c1nn(C)c2c1CS(=O)(=O)c1ccccc1-2)Cc1ccccc1 | -46.9%
Cc1ccc(CC(=O)NCc2ccc3c(c2)OCO3)cc1 | 2.24%
COc1ccc(-c2oc3ncnc(NCCCO)c3c2-c2ccc(OC)cc2)cc1 | 4.27%
O=C1CC(N(Cc2cccs2)C(=O)Nc2ccccc2)C(=O)N1c1ccc(Cl)cc1 (stereo not drawn) | -22.6%
O=C(CSc1ccccn1)Nc1cccc(NC(=O)CSc2ccccn2)n1 | -11.9%
CCC1Oc2ccccc2N(CC(=O)NCCCN2CCN(Cc3ccccc3)CC2)C1=O (stereo not drawn) | -42%
CN(C)CCCNC(=S)Nc1ccc(Oc2ccccc2)cc1 | -3.24%
COc1ccc(CCNC(=O)C2=CC=CN3CCS(=O)(=O)N=C23)cc1 | -7.92%
CCN(CC(=O)Nc1c(F)cccc1F)C(=O)C1CCCN(C(=O)c2ccc(Cl)cc2)C1 (stereo not drawn) | -31.5%

SMILES | hERG current change (%, negative = inhibition) at 10uM
Cl.O.O=C(c1ccc(F)cc1)C1CCN(CCn2c(=S)[nH]c3ccccc3c2=O)CC1 | -68.9%
O=C1N/C(=N\N=C\c2cccs2)SC1Cc1ccc(Cl)cc1 (stereo not drawn) | -8.96%
CC(C(=O)NCc1ccccc1Cl)n1cc([N+](=O)[O-])cn1 (stereo not drawn) | 4.65%
O=C(CN1CCN(S(=O)(=O)c2ccc(Br)cc2)CC1)N/N=C/c1ccncc1 | -70.6%
CS(=O)(=O)c1ccccc1C(=O)N1CCN(Cc2ccccc2)CC1 | 23.7%
COc1ccc(Nc2cc(C)nc3ccccc23)cc1.Cl | -36.5%
COC(=O)C1=CN(CC2CCCO2)C=C(C(=O)OC)C1c1ccccc1C(F)(F)F (stereo not drawn) | 8.49%
C/C(CC(=O)Nc1ccc([N+](=O)[O-])cc1)=N/NC(=O)C1C2CCCCC21 (stereo not drawn) | -21.7%
NC(=O)C1CCN(Cc2nc3cc(Cl)ccc3c(=O)[nH]2)CC1 | 5.22%
CC(=O)c1ccc(NC(=O)/C(=C\c2ccco2)NC(=O)c2ccco2)cc1 | -15.9%
C=CCNC(=O)C(=O)Nc1ccc2c(c1)N(S(=O)(=O)c1cccs1)CCC2 | -14.7%
CC(C)NCCOCCSc1ccc(Cl)cc1.O=C(O)C(=O)O | -30.2%
O=C(c1ccc([N+](=O)[O-])cc1)N1CCN(Cc2ccccc2)CC1 | -66.4%
O=C(CN1CCN(Cc2ccccc2)CC1)c1c[nH]c2ccccc12 | -56.5%
CCOc1ccc(C(=O)NCCNC(=O)c2ccc(OCC)cc2)cc1 | 9.15%
Cc1ccc(NC(=O)COC(=O)c2cccc(OC(F)F)c2)cc1S(=O)(=O)N1CCCCC1 | -21.1%
CCCCc1cc(=O)oc2cc(C)cc(OCC(=O)Nc3ccccn3)c12 | 28.6%
OCC1(Cc2ccccc2)CCN(C2CCN(c3ccccc3F)CC2)CC1 | -68.8%
Cn1c(-c2ccc3c(c2)OCO3)cnc1NCc1cccc(Cl)c1.O=C(O)C(=O)O | -74%
C=CCn1c(SCC(=O)CC(=O)OCC)nc2cc(C(=O)N3CCC(C(N)=O)CC3)ccc2c1=O | 13.7%
CCOC(=O)CSc1nnc(NC(=O)c2cc([N+](=O)[O-])cc([N+](=O)[O-])c2)s1 | -8.83%

— paper PMC4336329 (PLoS ONE, 2015)
